Measurements taken from PubChem BioAssay (NCATS).
Inconclusive results are not listed. A call without a number means that no potency is given here. Unmarked numbers belong to inactive results. Activity calls are given as the source filed them. Calls come from the whole dose curve; as a rule, active = well fitted curve in the direction sought with a large enough effect; inconclusive = small, poorly fitted or top-dose-only effect, or another doubt; inactive = no such curve, though single readings can be large; an effect the other way counts as inactive or inconclusive.

How the values were obtained:
[1] = biological target: ATP-dependent 6-phosphofructokinase (Trypanosoma brucei brucei) (UniProt O15648); assay: qHTS Assay to Find Inhibitors of T. brucei phosphofructokinase: hit validation (AID 492961);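 note: luminescence reports ADP formed as PFK phosphorylates fructose-6-phosphate with ATP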
ATP-dependent 6-phosphofructokinase (Trypanosoma brucei brucei), sequence (O15648 whole entry, looked up): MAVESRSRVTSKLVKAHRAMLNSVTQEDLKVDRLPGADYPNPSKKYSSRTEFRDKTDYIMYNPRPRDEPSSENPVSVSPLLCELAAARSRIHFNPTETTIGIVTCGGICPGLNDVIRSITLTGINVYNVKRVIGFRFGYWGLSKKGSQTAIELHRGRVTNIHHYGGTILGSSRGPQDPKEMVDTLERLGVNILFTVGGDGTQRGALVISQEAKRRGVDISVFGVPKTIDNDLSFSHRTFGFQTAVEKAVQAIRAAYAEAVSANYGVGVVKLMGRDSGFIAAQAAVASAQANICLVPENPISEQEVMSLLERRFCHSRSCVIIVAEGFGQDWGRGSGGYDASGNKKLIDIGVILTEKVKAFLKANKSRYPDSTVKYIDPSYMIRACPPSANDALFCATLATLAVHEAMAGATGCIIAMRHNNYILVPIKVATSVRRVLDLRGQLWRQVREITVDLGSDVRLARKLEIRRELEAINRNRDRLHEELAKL
Procedure, shortened: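 In this biochemical qHTS validation, titrated compounds were tested against 1.25 nM PFK with 0.1 mM ATP and 0.5 mM F6P. Percent activity came from controls lacking or containing enzyme.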

[2] = biological target: Luciferin 4-monooxygenase (Photinus pyralis) (UniProt P08659); assay: Biochemical firefly luciferase enzyme assay for NPC (AID 624030);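 note: purified P. pyralis luciferase at 10 nM with luciferin and ATP substrate; nearly all actives have a fitted effect of over 70% in size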
Luciferin 4-monooxygenase (Photinus pyralis), sequence (P08659 whole entry, looked up): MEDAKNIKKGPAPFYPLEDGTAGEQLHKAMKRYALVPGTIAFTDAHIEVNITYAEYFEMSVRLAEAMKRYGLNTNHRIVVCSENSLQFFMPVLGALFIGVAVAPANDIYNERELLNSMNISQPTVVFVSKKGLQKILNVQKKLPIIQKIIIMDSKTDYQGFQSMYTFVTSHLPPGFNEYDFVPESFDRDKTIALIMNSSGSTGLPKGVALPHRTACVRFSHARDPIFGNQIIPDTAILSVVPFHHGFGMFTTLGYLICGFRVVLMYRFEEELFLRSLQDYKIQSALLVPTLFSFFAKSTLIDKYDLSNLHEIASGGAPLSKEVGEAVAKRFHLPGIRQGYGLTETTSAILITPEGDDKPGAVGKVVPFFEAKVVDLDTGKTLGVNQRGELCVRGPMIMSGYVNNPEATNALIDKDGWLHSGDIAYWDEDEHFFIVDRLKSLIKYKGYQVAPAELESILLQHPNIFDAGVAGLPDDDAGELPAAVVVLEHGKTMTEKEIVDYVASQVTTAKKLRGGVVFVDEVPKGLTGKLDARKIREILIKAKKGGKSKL
Procedure, shortened: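 Direct inhibition of firefly luciferase enzyme (10 nM final, 50 mM Tris Acetate) assessed by luminescence within 5 minutes. Percent activity scaled between DMSO and PTC124 positive control, with concentration-effect curves classified by fit quality and response.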

[3] = qHTS profiling for inhibitors of Plasmodium falciparum proliferation (AID 504749); note: potency is the fitted concentration of half-maximal effect; for all read-outs here: nearly all actives have a fitted effect of over 60% in size; settings: P. falciparum in erythrocytes, SYBR Green DNA, 72 h; for activity, negative = inhibition: at 28.7 µM (top of the series)
Procedure, shortened: (§1)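 Infected RBCs, 0.3% parasitemia/2.5% Hct final; cpd 72 h, 37 C, 5% CO2; lysis buffer with saponin/triton/SYBR Green I, o/n RT dark; FI 485/535; norm. to artemisinin (0.29 uM) and DMSO.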

[4] = tested on: CP192; assay: as above; settings: P. falciparum in erythrocytes, SYBR Green DNA, 72 h; series mostly up to 28.7 µM
Procedure, shortened: as §1

[5] = tested on: CP201; assay: as above; settings: P. falciparum in erythrocytes, SYBR Green DNA, 72 h; series mostly up to 28.7 µM
Procedure, shortened: as §1

[6] = tested on: CP203; assay: as above; settings: P. falciparum in erythrocytes, SYBR Green DNA, 72 h; series mostly up to 28.7 µM
Procedure, shortened: as §1

[7] = tested on: CP211; assay: as above; settings: P. falciparum in erythrocytes, SYBR Green DNA, 72 h; series mostly up to 28.7 µM
Procedure, shortened: as §1

[8] = tested on: CP262; assay: as above; settings: P. falciparum in erythrocytes, SYBR Green DNA, 72 h; series mostly up to 28.7 µM
Procedure, shortened: as §1

[9] = tested on: CP269; assay: as above; settings: P. falciparum in erythrocytes, SYBR Green DNA, 72 h; series mostly up to 28.7 µM
Procedure, shortened: as §1

[10] = tested on: CP315; assay: as above; settings: P. falciparum in erythrocytes, SYBR Green DNA, 72 h; series mostly up to 28.7 µM
Procedure, shortened: as §1

[11] = tested on: CP325; assay: as above; settings: P. falciparum in erythrocytes, SYBR Green DNA, 72 h; series mostly up to 28.7 µM
Procedure, shortened: as §1

[12] = tested on: CP329; assay: as above; settings: P. falciparum in erythrocytes, SYBR Green DNA, 72 h; series mostly up to 28.7 µM
Procedure, shortened: as §1

[13] = tested on: Dd2; assay: as above; settings: P. falciparum in erythrocytes, SYBR Green DNA, 72 h; series mostly up to 28.7 µM
Procedure, shortened: as §1

[14] = tested on: ECU; assay: as above; settings: P. falciparum in erythrocytes, SYBR Green DNA, 72 h; series mostly up to 28.7 µM
Procedure, shortened: as §1

[15] = tested on: FAB9; assay: as above; settings: P. falciparum in erythrocytes, SYBR Green DNA, 72 h; series mostly up to 28.7 µM
Procedure, shortened: as §1

[16] = tested on: PC49; assay: as above; settings: P. falciparum in erythrocytes, SYBR Green DNA, 72 h; series mostly up to 28.7 µM
Procedure, shortened: as §1

Structure (SMILES)	Potency [1]	Potency [2]	activity, negative = inhibition ([3]; parasite line A)	activity, negative = inhibition ([3]; parasite line B)	Potency [4]	Potency [5]	Potency [6]	Potency [7]	Potency [8]	Potency [9]	Potency [10]	Potency [11]	Potency [12]	Potency [13]	Potency [14]	Potency [15]	Potency [16]	Potency ([3]; parasite line A)	Potency ([3]; parasite line B)
CC(=O)O[C@]1(C(C)=O)CCC2C3CCC4=CC(=O)CCC4(C)C3(F)C(O)CC21C (some centres not stated)	inactive	inactive	7.47%	-19%	inactive	inactive	inactive	inactive	inactive	inactive	inactive	inactive	inactive	inactive	inactive	inactive	inactive		
Clc1ccc(CS[C@@H](Cn2ccnc2)c2ccc(Cl)cc2Cl)cc1	inactive	inactive					4.55 µM (active)			6.42 µM (active)				4.47 µM (active)	1.78 µM (active)			3.16 µM (active)	2.24 µM (active)
C[C@]12CC[C@@H]3c4ccc(O)cc4CC[C@H]3[C@@H]1CCC2OC(=O)CCC1CCCC1 (some centres not stated)	inactive	inactive	-2.55%	-17%	inactive	inactive	inactive	inactive	inactive	inactive	inactive	inactive	inactive		inactive	inactive	inactive		
C#C[C@@]1(O)CC[C@@H]2[C@H]3CCC4=C/C(=N\O)CC[C@H]4[C@@H]3CC[C@]21CC	inactive	inactive	-13.3%	-2.2%	inactive	inactive	inactive	inactive	inactive	inactive	inactive	inactive	inactive	inactive	inactive	inactive	inactive		
CC(C)CCCC(C)C1CC(=O)C2=C3CCC4CC(O)CCC4(C)C3CCC21C (configuration not stated)	inactive	inactive	4.35%	-0.553%	inactive	inactive	inactive	inactive	inactive	inactive	inactive	inactive	inactive	12.6 µM (active)	inactive	inactive	inactive		
C[C@@H]1CC2C3CCC4=CC(=O)C=C[C@]4(C)[C@@]3(F)[C@@H](O)C[C@]2(C)[C@@]1(O)C(=O)COC(=O)c1cccc(S(=O)(=O)O)c1 (some centres not stated)	inactive	inactive	4.33%	-2.2%	inactive	inactive	inactive	inactive	inactive	inactive	inactive	inactive	inactive	inactive	inactive	inactive	inactive		
C[C@]12C=CC(=O)N[C@@H]1CC[C@@H]1C2CC[C@]2(C)C(C(=O)Nc3cc(C(F)(F)F)ccc3C(F)(F)F)CC[C@@H]12 (some centres not stated)	inactive	inactive	-5.45%		inactive	inactive	inactive	inactive	inactive	inactive		inactive	inactive	inactive	inactive				11.2 µM (active)
CC(=O)CC(c1ccccc1)C1C(=O)Oc2ccccc2C1=O (configuration not stated)	inactive	inactive	13.7%	9.27%	inactive	inactive	inactive	inactive	inactive	inactive	inactive	inactive	inactive	inactive	inactive	inactive	inactive		
CCC1OC(=O)C[C@H](O)C(C)[C@@H](O[C@@H]2OC(C)C(O)C(N(C)C)C2O)C(CCN2CC(C)CC(C)C2)CC(C)C(=O)/C=C/C(C)=C\[C@@H]1COC1OC(C)C(O)C(OC)C1OC (some centres not stated)	inactive	inactive	-29.2%											3.98 µM (active)		inactive			
O=C1Oc2ccccc2C(=O)C1C(CC(O)c1ccc(-c2ccc(Br)cc2)cc1)c1ccccc1 (configuration not stated)	inactive		-67.1%		inactive	inactive	inactive	inactive	inactive	inactive	inactive	inactive	inactive	inactive		inactive	inactive		
Cc1cnc(NC(=O)C2C(=O)c3ccccc3S(=O)(=O)N2C)s1 (configuration not stated)	inactive		-14.2%		inactive	inactive	inactive	inactive	inactive	inactive	inactive	inactive	inactive	inactive	inactive	inactive	inactive		
